In the library only some 7.3% were active in any assay of this set; here they are far more common.
Rab9 prom act = qHTS Assay for Rab9 Promoter Activators. Huh7 Rab9 promoter-luciferase reporter, luminescence, 24 h. Potency, µM (doses to about 9.22 µM), for inactives: top-dose activation, negative = inhibition, most hits filed as activators. hit rate 2.8% among 320,000. AID 485297, 2010; further: % of control where 0% means no effect; nearly all actives have a fitted effect of over 60% in size
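Cell-based reporter: Huh7 stable for Rab9 promoter-driven luciferase, plated in reduced-serum medium with 10% FBS at 1500 cells/well, compound-treated 24 h at 37 °C, luminescence read after 10 min reagent.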
FLuc counter = qHTS profiling assay for firefly luciferase inhibitor/activator using purifed enzyme and Km concentrations of substrates (counterscreen for miR-21 project); Potency, µM (series often up to 57.5 µM), without a hit: at the top dose activity change, negative = inhibition, actives largely listed as inhibitors; purified FLuc, Km substrates, luminescence inhibition; hit rate 6.9% among 360,000; AID 588342, 2011; Luciferin 4-monooxygenase (Photinus pyralis), P08659;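 further: plate controls were vehicle for no effect and reference inhibitor for full effect; nearly all actives have a fitted effect of over 55% in size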
Target sequence (P08659 whole entry, looked up): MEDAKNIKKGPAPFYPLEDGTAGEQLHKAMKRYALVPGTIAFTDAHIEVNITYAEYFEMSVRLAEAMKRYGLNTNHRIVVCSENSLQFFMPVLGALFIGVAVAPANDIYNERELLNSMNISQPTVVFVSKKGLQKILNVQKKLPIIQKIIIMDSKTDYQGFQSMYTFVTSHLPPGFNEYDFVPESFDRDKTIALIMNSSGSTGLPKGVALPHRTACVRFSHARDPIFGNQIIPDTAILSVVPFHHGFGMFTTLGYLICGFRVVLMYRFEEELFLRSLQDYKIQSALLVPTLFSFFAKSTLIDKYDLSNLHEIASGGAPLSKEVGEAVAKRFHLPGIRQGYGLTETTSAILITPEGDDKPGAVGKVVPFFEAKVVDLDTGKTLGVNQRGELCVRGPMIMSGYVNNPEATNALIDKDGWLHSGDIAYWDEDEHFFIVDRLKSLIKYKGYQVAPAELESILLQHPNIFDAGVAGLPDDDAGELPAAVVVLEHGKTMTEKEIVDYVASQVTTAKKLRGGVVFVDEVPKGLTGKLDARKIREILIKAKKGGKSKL
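Purified P. pyralis luciferase (10nM final) with 10uM D-luciferin and 10uM ATP (Km levels) in 50mM Tris acetate pH 7.5, 10mM Mg acetate, 0.01% Tween-20, 0.05% BSA; qHTS 6-point titration, ~60 µM downward; luminescence read.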
SMN2 splice up = qHTS Assay for Enhancers of SMN2 Splice Variant Expression; Potency, µM (top dose mostly 46.1 µM), without a hit: at the highest dose activity change, positive = activation, most hits filed as activators; hit rate 2.8% among 210,000; HEK293 SMN2-luciferase splicing reporter, luminescence, 30-36 h; further: % of control where 0% means no effect; nearly all actives have a fitted effect of over 55% in size
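HEK293 cells carry an SMN2 […]–luciferase reporter in which exon 7 inclusion puts luciferase in frame. Cells were plated 10-12 h before compound addition, then incubated 30-36 h at 37C. ONE-Glo luminescence was read; sodium butyrate at 4.5 mM final served as control.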
ELG1 genotoxic = qHTS screen for small molecules that induce genotoxicity in human embryonic kidney (HEK293T) cells expressing luciferase-tagged ELG1; HEK293T ELG1-luciferase reporter, luminescence, 16 h; Potency, µM (top dose mostly 46 µM), without a hit: at the top dose activity change, positive = activation, usual class: activators; hit rate 1.3% among 330,000; further: % of control where 0% means no effect; nearly all actives have a fitted effect of over 60% in size
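HEK293T cells expressing luciferase-tagged ELG1 were exposed to compound or DMSO vehicle for 16 hr at 37 °C and 5% CO2. Luciferase activity was then measured with ONE-Glo after 30 min at room temperature.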
NPC1 promoter act = qHTS Assay for NPC1 Promoter Activators | Huh7 NPC1 promoter luciferase reporter, 24 h | Potency, µM (titrated, usually from 9.22 µM), without a hit: top-dose activation, usual class: activators | hit rate 2.4% among 320,000 | AID 485313, 2010; further: % of control where 0% means no effect; nearly all actives have a fitted effect of over 60% in size
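Stably transfected Huh7 (NPC1 promoter→luciferase), 1500 cells/well in Opti-MEM + 10% FBS, 2 h settle, then compound 24 h at 37 °C. Luminescence after 10 min with Amplite reagent.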
p53 reactivator = qHTS assay for re-activators of p53 using a Luc reporter; Potency, µM (highest dose often 92.2 µM), inactives show top-dose activity change, positive = activation, usual class: activators; H1299 p53-A138V BP100-luciferase reporter, luminescence, 24 h; hit rate 0.063% among 320,000; further: % of control where 0% means no effect; nearly all actives have a fitted effect of over 45% in size
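p53-null H1299 cells stably carrying temperature-sensitive p53-A138V and a BP100-luciferase reporter were pinned with compounds (4-point, 1:5 series) and held 24 hrs at 37 deg C. Luminescence was read 10 min after detection reagent.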
* hit, by the source's call; [ ] = dose if it differs, or a comment. The call rests on the fitted dose curve; in most records, active means well fitted curve in the direction sought with a large enough effect; inconclusive means small, poorly fitted or top-dose-only effect, or another doubt; inactive means no such curve, though single readings can be large; an effect the other way counts as inactive or inconclusive. Potency means the concentration at half of the fitted maximal effect.

How did CCOC(=O)c1ccc(-c2ccc(/C=N/NC(=O)CN(c3cccc(C)c3)S(C)(=O)=O)o2)cc1 do in these assays?
Rab9 prom act: 28%; FLuc counter: -3%; SMN2 splice up: inconclusive; ELG1 genotoxic: 14%; NPC1 promoter act: 15%; p53 reactivator: 4%

Results for O=C(Nc1ccccc1NC(=O)NC1CCCCC1)NC1CCCCC1 ?
Rab9 prom act: -7%; FLuc counter: inconclusive; SMN2 splice up: -78%; ELG1 genotoxic: -31%; NPC1 promoter act: -5%; p53 reactivator: inconclusive

Results for Cc1cccc(-n2ncc(C(=O)N3CCN(Cc4ccccc4)CC3)c2C2CCN(C(=O)OC(C)(C)C)CC2)c1 ?
FLuc counter: 6%

How did CNC(=O)CSc1nc(N)c2c3c(sc2n1)CCC3 do in these assays?
Rab9 prom act: 1%; FLuc counter: inconclusive; SMN2 splice up: -13%; ELG1 genotoxic: inconclusive; NPC1 promoter act: -1%; p53 reactivator: 11%

What do the screens show for `O=C(N/N=C/c1ccccn1)c1ccc([N+](=O)[O-])cc1Cl`?
Rab9 prom act: 2%; FLuc counter: 19µM*; ELG1 genotoxic: 2%; NPC1 promoter act: -5%; p53 reactivator: 17%

Results for N/C(=N\OC(=O)c1ccco1)c1cccc([N+](=O)[O-])c1 ?
Rab9 prom act: 17%; FLuc counter: 24µM*; ELG1 genotoxic: inconclusive; NPC1 promoter act: 21%; p53 reactivator: -4%

What do the screens show for `CCOc1ccc(C2CC(=O)Nc3nc(SCc4ccccc4C)[nH]c(=O)c32)cc1OC` (configuration not stated)?
FLuc counter: -10%

What do the screens show for `CCN(CC)C(=O)Oc1ccc2c(=O)c(-c3ccc(OC)cc3)c(C)oc2c1`?
Rab9 prom act: -1%; FLuc counter: inconclusive; SMN2 splice up: -47%; ELG1 genotoxic: -10%; NPC1 promoter act: -4%; p53 reactivator: -4%

What do the screens show for `COc1cc(-c2noc(-c3cccc(Cl)c3)n2)cc(OC)c1OC`?
Rab9 prom act: 6%; FLuc counter: -5%; SMN2 splice up: -12%; ELG1 genotoxic: -6%; NPC1 promoter act: 2%; p53 reactivator: 10%

How did COc1ccc(-c2ccc(-c3noc(-c4ccccc4)n3)c(OC)n2)cc1 do in these assays?
Rab9 prom act: 2%; FLuc counter: -18%; SMN2 splice up: 6%; ELG1 genotoxic: inconclusive; NPC1 promoter act: -3%; p53 reactivator: 7%

What do the screens show for `CCCn1c(C)cc(C(=O)CN2C(=O)c3cccc(N)c3C2=O)c1C`?
Rab9 prom act: 3.2µM*; FLuc counter: 2.7µM*; SMN2 splice up: inconclusive; ELG1 genotoxic: inconclusive; NPC1 promoter act: 2.8µM*; p53 reactivator: inconclusive

Results for Cc1ccc(-c2csc(NC(=O)Cc3ccc(F)cc3)n2)o1 ?
Rab9 prom act: 1%; FLuc counter: inconclusive; SMN2 splice up: -17%; ELG1 genotoxic: 9%; NPC1 promoter act: -4%; p53 reactivator: 12%

What do the screens show for `CCN(CC)C(=O)Oc1ccc2c(=O)c(-c3ccc(OC)cc3)coc2c1`?
Rab9 prom act: inconclusive; FLuc counter: 8.5µM*; SMN2 splice up: -12%; ELG1 genotoxic: 1%; NPC1 promoter act: 1.8µM*; p53 reactivator: 9%

How did O=C(NC1CCCC1)C(c1ccccc1)N(Cc1cccnc1)C(=O)Cc1cccs1 (configuration not stated) do in these assays?
Rab9 prom act: 0%; FLuc counter: 1%; ELG1 genotoxic: -3%; NPC1 promoter act: -4%; p53 reactivator: -2%

How did CCCC(C)NC(=O)c1ccc2[nH]c3c(c2c1)CC(C)CC3 (configuration not stated) do in these assays?
Rab9 prom act: 28%; FLuc counter: inconclusive; ELG1 genotoxic: -3%; NPC1 promoter act: 7%; p53 reactivator: -3%

Results for C/C(=N/NC(=O)c1ccc(Br)s1)c1ccncc1 ?
Rab9 prom act: 23%; FLuc counter: inconclusive; ELG1 genotoxic: 10%; NPC1 promoter act: inconclusive; p53 reactivator: -15%

Results for O=C(O)c1ccc2c3n(nc2c1)-c1ccc(Cl)cc1CO3 ?
Rab9 prom act: inconclusive; FLuc counter: 1.9µM*; ELG1 genotoxic: 1%; NPC1 promoter act: inconclusive

How did Cc1ccc(Nc2nnc(SCC3CCCCO3)s2)cc1 (configuration not stated) do in these assays?
Rab9 prom act: inconclusive; FLuc counter: inconclusive; SMN2 splice up: inconclusive; ELG1 genotoxic: 14%; NPC1 promoter act: 24%; p53 reactivator: 18%

What do the screens show for `Nc1ccc(C(=O)C(=O)c2ccc(N)cc2)cc1`?
Rab9 prom act: 1%; FLuc counter: 0%; ELG1 genotoxic: 1%; NPC1 promoter act: 6%; p53 reactivator: -2%

Results for c1ccc(SCc2nc(-c3ccncc3)no2)cc1 ?
Rab9 prom act: inconclusive; FLuc counter: 17µM*; SMN2 splice up: 11µM*; ELG1 genotoxic: 15µM*; NPC1 promoter act: 4µM*; p53 reactivator: inconclusive

How did COc1ccccc1-c1nnc(SCC(=O)Nc2ccc(N3CCOCC3)cc2)n1C do in these assays?
Rab9 prom act: 14%; FLuc counter: 19µM*; ELG1 genotoxic: 21%; NPC1 promoter act: 8%; p53 reactivator: 7%

What do the screens show for `CN(C)S(=O)(=O)c1cccc(NC(=O)COC(=O)/C=C/c2ccc3c(c2)OCO3)c1`?
Rab9 prom act: 5%; FLuc counter: 12µM*; SMN2 splice up: 6%; ELG1 genotoxic: 10%; NPC1 promoter act: -1%; p53 reactivator: 0%

What do the screens show for `CC(=O)c1ccc(/C=C/c2nc3ccccc3n2C)o1`?
Rab9 prom act: 1µM*; FLuc counter: 5.4µM*; ELG1 genotoxic: 16µM*; NPC1 promoter act: 1.3µM*; p53 reactivator: 8%

What do the screens show for `O=C(Nc1nc2c(Cl)ccc(Cl)c2s1)c1ccco1`?
Rab9 prom act: -23%; FLuc counter: inconclusive; SMN2 splice up: 14%; ELG1 genotoxic: 17%; NPC1 promoter act: -8%; p53 reactivator: 11%

Results for CCc1ccc(-n2c(=O)c3c4c(sc3n(CC(=O)N3CCC(C)CC3)c2=O)CCC4)cc1 ?
FLuc counter: -12%; SMN2 splice up: -6%

Results for N#Cc1sc2nc3c(cc2c1N)CCCC3 ?
Rab9 prom act: -4%; FLuc counter: 13µM*; SMN2 splice up: -9%; ELG1 genotoxic: 16%; NPC1 promoter act: 14%; p53 reactivator: 4%

How did CCCc1cc(C(=O)NNC(=S)NCC)c2ccccc2n1 do in these assays?
Rab9 prom act: -2%; FLuc counter: inconclusive; SMN2 splice up: -70%; ELG1 genotoxic: 3%; NPC1 promoter act: -1%; p53 reactivator: 8%

How did O=C(c1ccco1)N1CCN(c2ccnc3cc(Cl)ccc23)CC1 do in these assays?
Rab9 prom act: 0%; FLuc counter: 2%; SMN2 splice up: -31%; ELG1 genotoxic: -15%; NPC1 promoter act: -6%; p53 reactivator: -7%

What do the screens show for `Cc1ccc(CONC(=O)c2ccc(C)cc2)cc1`?
Rab9 prom act: inconclusive; FLuc counter: 13µM*; ELG1 genotoxic: inconclusive; NPC1 promoter act: inconclusive; p53 reactivator: inconclusive

How did Cc1ccc(/C=C2\SC(=S)N(CCCC(=O)Nc3ccccn3)C2=O)cc1 do in these assays?
Rab9 prom act: -19%; FLuc counter: 13µM*; SMN2 splice up: -62%; ELG1 genotoxic: -6%; NPC1 promoter act: -27%; p53 reactivator: -11%

How did Cc1nn(C)c(C)c1S(=O)(=O)N(CC(=O)NCCc1ccccc1)c1ccc(C(C)C)cc1 do in these assays?
FLuc counter: 0%; SMN2 splice up: -9%

Screens (PubChem BioAssay)
